From PubChem BioAssay (NCATS)
Results filed as inconclusive are left out. The source made the active and inactive calls. Unless noted, calls come from the whole dose curve; as a rule, active = well fitted curve in the direction sought with a large enough effect; inconclusive = small, poorly fitted or top-dose-only effect, or another doubt; inactive = no such curve, though single readings can be large; an effect the other way counts as inactive or inconclusive.

Assays:
[1] = target: Cytochrome P450 1A2 (Homo sapiens) (UniProt P05177); assay: p450-cyp1a2 (AID 410; calls by dose curve;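 note: -100% = full effect of reference inhibitor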)
Outline: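 Human CYP1A2 (20nM) demethylated Luciferin-ME at its Km (100uM) in 100mM KPO4. After 10 min compound preincubation, NADPH regeneration ran the reaction 60 min at room temperature. Luciferin was read by luminescence, normalized to 57 uM furafylline.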

[2] = NFAT Signaling Pathway (AID 444; active = well fitted curve in either direction with a large enough effect, not every such curve was filed as active;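 note: carbachol stimulus at about its EC50 of 1 µM final; % is set by controls: 0 for no effect and ±100 for the full control effect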); details: Jurkat NFAT-bla M1, carbachol, beta-lactamase ratio, 5 h; at 38 µM (top of the series)
Outline: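 Jurkat cells carrying an NFAT-driven β-lactamase reporter and co-transfected muscarinic M1 receptor were treated with compound plus carbachol (1 uM final, an EC50 level) for 5 h at 37 °C. CCF4 loading followed for 1 h at RT; 460/530 nm ratio gave %activity.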

[3] = Stat Signaling Pathway (AID 446; active = well fitted curve in either direction with a large enough effect, not every such curve was filed as active;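 note: ME-180 cervical cancer cells given 40 pM IL-6 alongside compound; SIE-controlled beta-lactamase reporter measured as 460/530 nm FRET emission ratio; % is set by controls: 0 for no effect and ±100 for the full control effect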)
Outline: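 ME-180 SIE-bla cells; overnight plating; cpd + IL-6 40 pM, 5 h, 37 C; LiveBLAzer 2.5 h RT; 460/530 nm emission ratio. Normalized to 300 pM IL-6 and 125 nM JAK inhibitor controls.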

[4] = target: Glucocorticoid receptor (Homo sapiens) (UniProt P04150); assay: GR-GFP Redistribution (AID 450;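 active = compounds whose dose series gives a full or clear partial fitted curve of increased nuclear translocation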; note: potency is the fitted concentration of half-maximal effect); details: U2OS GR-GFP nuclear translocation, laser cytometry, 2 h
[5] = target: Glucocorticoid receptor (Homo sapiens) (UniProt P04150); assay: GR-EFC Redistribution (AID 451; calls by dose curve; note: potency is the fitted concentration of half-maximal effect); details: CHO-K1 GR-EFC translocation, beta-gal luminescence, 2 h
Outline: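 CHO-K1 cells stably expressing nuclear-localized β-gal enzyme acceptor and GR fused C-terminally to the enzyme donor fragment; ligand-driven nuclear translocation restores β-gal by complementation. Compounds titrated up to 46 uM final, 2 h at 37 °C; luminescence read.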

[6] = target: Mitogen-activated protein kinase 10 (Mus musculus) (UniProt Q61831); assay: JNK3 AlphaScreen Assay (AID 530; active = well fitted curve in either direction with a large enough effect, not every such curve was filed as active;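 note: kinase came from lysate of stimulated human HepG2 cells; signal reports phosphorylation of biotinylated GST-cJun 1-79 at Ser73 with 10 µM ATP; % is set by controls: 0 for no effect and ±100 for the full control effect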)
Outline: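 JNK3 came from HepG2 lysates pre-activated with IL-1beta and TNF-alpha and phosphorylated biotinylated GST-cJun (1-79) at 10 uM ATP, pH 7.6, room temperature. Compounds were titrated. AlphaScreen signal used anti-phospho-cJun (Ser73) antibody.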

[7] = target: 3',5'-cyclic-AMP phosphodiesterase 4B (Homo sapiens) (UniProt Q07343); assay: qHTS Assay for Inhibitors of PDE-IV (AID 607; active = well fitted activation curve with a large enough effect in the main read-out, with a control signal flat, not every such curve was filed as active; note: % of control where 0% means no effect)
Outline: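 ACTOne HEK293 cells carry a modified cAMP-gated CNG channel and express endogenous PDE4; plated 1000 cells/well, compounds up to 22.9 uM final. Membrane-potential dye fluorescence (ex 535/em 590) was read; parental cells received 10 uM forskolin + 100 uM RO 20-1724.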

[8] = target: Guanine nucleotide-binding protein G(i) subunit alpha-1 (Homo sapiens) (UniProt P63096); assay: qHTS Assay for Inhibitors of RGS12 GoLoco Motif Activity (Green Fluorophore) (AID 879);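 note: 0% = labeled peptide with Gαi1 and full inhibition = labeled peptide alone without protein; negative values mean loss of peptide binding seen as reduced polarization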
Outline: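 Fluorescence polarization assay: 50 nM Gαi1 with 10 nM FITC-labeled RGS12 GoLoco peptide in 10 mM Tris pH 7.5, 150 mM NaCl, 0.1 mM GDP, 0.05% NP40, 10 min at room temperature with compound.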

[9] = qHTS Assay for Identification of Small Molecule Antagonists for NFkB Signaling Pathway (AID 895; active = well fitted inhibition curve with a large enough effect in the signal ratio, with a control signal flat, not every such curve was filed as active; the % refers to the signal ratio; note: % is set by controls: 0 for no effect and ±100 for the full control effect)
Outline: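 NFkB-bla ME-180 cervical carcinoma cells with beta-lactamase reporter under NFkB response element; compounds added, then TNF alpha at 10 pM final (EC50), 5 h at 37 C. LiveBLAzer substrate 2 h, room temperature; emission 460/530 nm at 405 nm excitation.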

[10] = qHTS Assay for Identification of Small Molecule Agonists for Hypoxia Response Element Signaling Pathway (AID 914; active = well fitted activation curve with a large enough effect in the signal ratio, with a control signal flat, not every such curve was filed as active; the % refers to the signal ratio; note: % of control where 0% means no effect); details: ME-180 (cervical carcinoma) HRE-bla reporter, beta-lactamase ratio, CoCl2, 17 h; activation: stronger effect = higher value
Outline: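 Positive modulation of EC50 CoCl2-induced hypoxia response element signaling is measured in ME-180 cells with a beta-lactamase reporter. Compounds are titrated, incubation runs 17 hours, and %Activity derives from the blue/green ratio.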

[11] = target: Muscarinic acetylcholine receptor M1 (Rattus norvegicus) (UniProt P08482); assay: qHTS Assay for Antagonists of Acetylcholine Muscarinic M1 Receptor: Kinetic Measurement of Intracellular Calcium Response (AID 943);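 note: Fluo-4 calcium signal as peak divided by basal fluorescence over 4 min; nearly all actives have a fitted effect of over 75% in size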
Outline: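 CHO cells stably expressing rat M1 were loaded with no-wash Fluo-4 dye for 1 h at 37C, pre-incubated 10 min with compound, then challenged with EC80 carbachol (100 nM final); kinetic calcium read 4 min, peak/basal ratio.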

[12] = target: Pyruvate kinase (Leishmania mexicana) (UniProt Q27686); assay: qHTS Validation Assay for Inhibitors of Leishmania Mexicana Pyruvate Kinase (AID 945);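 note: 0% = DMSO only neutral control wells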
Outline: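 qHTS eight-point titrations against 0.2 nM LmPYK (E451W) in imidazole buffer pH 7.2 with 0.5 mM PEP, 0.1 mM ADP; 1 h, room temperature. Readout: PKLight luminescence, normalized to neutral DMSO wells.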

[13] = target: Pyruvate kinase PKM (Homo sapiens) (UniProt P14618); assay: qHTS Assay for Activators of Human Muscle Pyruvate Kinase (AID 954; active = well fitted curve in the direction sought with a large enough effect, not every such curve was filed as active;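 note: 0% = uninhibited enzyme and -100% = no enzyme or full thiadiazolimine inhibition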)
Outline: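 Luminescence from a luciferase ATP-detection/stop reagent reported PKM2 activity. Reactions contained 0.1 nM purified human enzyme, 0.5 mM PEP, 0.1 mM ADP and 7 mM MgCl2 at pH 7.2, run 1 h at RT.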

[14] = target: Alpha-galactosidase (Coffea arabica) (UniProt Q42656); assay: Counterscreen for Glucocerebrosidase Inhibitors: qHTS Assay for Coffee Bean alpha-Galactosidase at pH 4.5 (AID 957);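 note: plate controls were enzyme alone for no effect and no enzyme for full effect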
Outline: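 Green coffee bean enzyme (2 nM final) was incubated with compounds (0.7 nM to 77 uM) and 4-methylumbelliferyl alpha-D-galactopyranoside (80 uM final) in 50 mM citric acid, 0.005% Tween-20, pH 4.5, 20 min at room temperature; AC50 from Hill fits.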

[15] = target: Alpha-galactosidase A (Homo sapiens) (UniProt P06280); assay: Counterscreen for Glucocerebrosidase Inhibitors: qHTS Assay for Human alpha-Galactosidase at pH 4.5 (AID 992); note: 0% is about no effect
Outline: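 Enzyme at 2 nM final was combined with compound (0.7 nM to 77 uM) and 80 uM 4-methylumbelliferyl alpha-D-galactopyranoside in 50 mM citric acid, 0.005% Tween-20, pH 4.5. After 20 min at room temperature, fluorescence was read (Ex 365/Em 440 nm); AC50 came from Hill fits.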

[16] = target: alpha-glucosidase (Oryza sativa, rice) (UniProt Q653V4); assay: Counterscreen for Glucocerebrosidase Inhibitors: qHTS Assay for Rice alpha-Glucosidase at pH 5.0 (AID 997);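 note: 0% = full activity with enzyme and -100% = basal without enzyme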
Outline: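 Rice alpha-glucosidase (4 nM final) with 400 uM 4-methylumbelliferyl-alpha-D-glucopyranoside in citrate buffer pH 5.0, 20 min at room temperature, stopped at pH 10; fluorescence 365/440 nm, compounds 0.7 nM–77 uM, AC50 from Hill fits.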

[17] = target: Alpha-galactosidase (Coffea arabica) (UniProt Q42656); assay: Counterscreen for Glucocerebrosidase Inhibitors: qHTS Assay for Coffee Bean alpha-Galactosidase at pH 5.9 (AID 998);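 note: plate controls were uninhibited enzyme for no effect and no-enzyme basal signal for full effect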
Outline: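 Green coffee bean enzyme (2 nM final) was incubated with compounds (0.7 nM–77 uM) and 4-methylumbelliferyl alpha-D-galactopyranoside (80 uM) in citrate buffer pH 5.9, 20 min at room temperature. High-pH stop; fluorescence 365/440 nm; AC50 from Hill fits.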

[18] = Validation of Assay for Modulators of Lamin A Splicing (AID 1459; active = well fitted curve in the direction sought with a large enough effect in the signal ratio; the % refers to the signal ratio;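 note: cells exposed to compound for two days before reading; 0% is about no effect; ratio rise marks activators and ratio drop marks inhibitors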)
Outline: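 S3 HeLa stably expressing lamin A-EGFP splicing minigene and DsRed2, 600 cells/well in Opti-MEM with 2% FBS, treated 48 h at 37C; laser-scanning cytometry gives GFP/RFP total intensity ratio; ancitabine positive control, 0.5% DMSO vehicle.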

[19] = qHTS Assay for Lipid Storage Modulators (AID 1519; calls by dose curve; note: % is set by controls: 0 for no effect and ±100 for the full control effect); details: Drosophila S3 cells, BODIPY lipid droplet/cell ratio, laser cytometry; at 57.5 µM (top of the series); cells loaded with oleic acid
Outline: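 Cells seeded at 5,000 per well were treated with compounds over a concentration series and loaded with oleic acid (400 uM, as added). Lipid droplet fluorescence (488 nm excitation, 500-530 nm channel) was read by laser-scanning cytometry and normalized to 20 uM Triacsin C.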

Chain of Glucocorticoid receptor (Homo sapiens) (P04150 whole entry, looked up, the tested form may be a part): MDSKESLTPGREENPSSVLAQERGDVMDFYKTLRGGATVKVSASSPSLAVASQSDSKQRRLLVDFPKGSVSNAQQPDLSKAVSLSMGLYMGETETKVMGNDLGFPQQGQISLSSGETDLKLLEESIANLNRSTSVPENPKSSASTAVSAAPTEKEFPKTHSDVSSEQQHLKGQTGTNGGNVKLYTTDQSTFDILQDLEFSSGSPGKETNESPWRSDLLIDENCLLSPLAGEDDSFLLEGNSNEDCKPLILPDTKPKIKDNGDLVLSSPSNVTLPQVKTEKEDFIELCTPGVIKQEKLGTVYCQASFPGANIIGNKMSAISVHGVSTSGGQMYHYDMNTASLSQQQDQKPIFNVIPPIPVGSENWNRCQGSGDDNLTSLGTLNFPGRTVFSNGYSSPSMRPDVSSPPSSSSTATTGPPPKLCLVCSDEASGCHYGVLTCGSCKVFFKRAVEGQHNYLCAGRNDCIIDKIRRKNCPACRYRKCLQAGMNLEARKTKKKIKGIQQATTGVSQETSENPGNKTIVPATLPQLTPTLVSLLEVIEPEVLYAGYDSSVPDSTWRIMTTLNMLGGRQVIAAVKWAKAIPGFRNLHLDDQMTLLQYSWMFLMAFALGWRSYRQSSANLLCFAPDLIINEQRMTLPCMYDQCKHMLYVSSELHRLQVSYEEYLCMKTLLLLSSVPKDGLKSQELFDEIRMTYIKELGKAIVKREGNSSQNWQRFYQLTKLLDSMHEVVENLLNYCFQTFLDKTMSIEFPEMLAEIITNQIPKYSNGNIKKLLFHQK
Chain of Alpha-galactosidase (Coffea arabica) (Q42656 whole entry, looked up): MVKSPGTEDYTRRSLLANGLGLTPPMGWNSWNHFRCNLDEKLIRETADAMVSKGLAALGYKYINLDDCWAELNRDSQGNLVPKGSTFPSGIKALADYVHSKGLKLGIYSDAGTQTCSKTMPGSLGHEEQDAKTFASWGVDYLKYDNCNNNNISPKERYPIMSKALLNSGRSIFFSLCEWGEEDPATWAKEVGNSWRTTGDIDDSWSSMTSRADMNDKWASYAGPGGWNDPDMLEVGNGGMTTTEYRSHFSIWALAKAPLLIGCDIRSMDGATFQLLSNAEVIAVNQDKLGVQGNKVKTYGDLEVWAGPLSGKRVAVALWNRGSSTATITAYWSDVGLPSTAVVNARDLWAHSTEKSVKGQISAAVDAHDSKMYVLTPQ
Chain of Muscarinic acetylcholine receptor M1 (Rattus norvegicus) (P08482 whole entry, looked up): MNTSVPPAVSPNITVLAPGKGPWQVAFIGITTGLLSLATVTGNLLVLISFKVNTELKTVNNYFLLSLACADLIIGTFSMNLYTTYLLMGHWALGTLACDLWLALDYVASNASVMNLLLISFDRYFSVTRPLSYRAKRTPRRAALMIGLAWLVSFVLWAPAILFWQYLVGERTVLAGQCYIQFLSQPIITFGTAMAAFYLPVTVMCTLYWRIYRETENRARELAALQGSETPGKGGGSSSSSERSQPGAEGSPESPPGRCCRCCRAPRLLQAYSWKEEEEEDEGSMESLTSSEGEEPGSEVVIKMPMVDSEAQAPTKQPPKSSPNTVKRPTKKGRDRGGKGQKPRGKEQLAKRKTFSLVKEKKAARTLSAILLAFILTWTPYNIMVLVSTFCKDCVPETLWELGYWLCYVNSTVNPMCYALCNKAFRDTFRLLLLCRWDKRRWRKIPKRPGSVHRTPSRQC
Chain of Alpha-galactosidase A (Homo sapiens) (P06280 whole entry, looked up): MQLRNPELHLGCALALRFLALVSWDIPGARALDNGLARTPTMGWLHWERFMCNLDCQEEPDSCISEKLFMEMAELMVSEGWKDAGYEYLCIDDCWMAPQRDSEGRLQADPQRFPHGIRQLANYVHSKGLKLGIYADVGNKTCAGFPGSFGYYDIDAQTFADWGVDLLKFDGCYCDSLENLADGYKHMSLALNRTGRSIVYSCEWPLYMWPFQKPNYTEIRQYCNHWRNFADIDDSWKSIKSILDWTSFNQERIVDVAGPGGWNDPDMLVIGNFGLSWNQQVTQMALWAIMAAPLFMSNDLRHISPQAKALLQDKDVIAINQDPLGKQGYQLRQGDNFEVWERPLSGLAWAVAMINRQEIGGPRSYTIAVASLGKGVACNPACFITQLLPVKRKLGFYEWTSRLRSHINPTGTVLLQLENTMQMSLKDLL
Chain of Cytochrome P450 1A2 (Homo sapiens) (P05177 whole entry, looked up): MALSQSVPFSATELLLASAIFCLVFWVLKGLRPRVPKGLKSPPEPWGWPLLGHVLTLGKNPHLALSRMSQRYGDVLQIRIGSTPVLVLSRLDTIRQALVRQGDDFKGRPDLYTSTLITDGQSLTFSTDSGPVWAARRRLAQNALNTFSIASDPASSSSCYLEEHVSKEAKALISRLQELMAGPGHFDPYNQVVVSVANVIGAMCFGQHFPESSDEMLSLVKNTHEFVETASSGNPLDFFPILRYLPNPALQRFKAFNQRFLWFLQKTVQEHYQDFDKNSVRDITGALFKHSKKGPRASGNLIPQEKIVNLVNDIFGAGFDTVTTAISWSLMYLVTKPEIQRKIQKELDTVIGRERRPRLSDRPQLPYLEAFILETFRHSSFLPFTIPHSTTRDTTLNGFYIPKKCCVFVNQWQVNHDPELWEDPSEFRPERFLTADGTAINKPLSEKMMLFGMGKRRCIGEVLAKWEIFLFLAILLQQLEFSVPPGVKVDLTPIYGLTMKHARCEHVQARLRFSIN
Chain of Pyruvate kinase (Leishmania mexicana) (Q27686 2-499 E452W): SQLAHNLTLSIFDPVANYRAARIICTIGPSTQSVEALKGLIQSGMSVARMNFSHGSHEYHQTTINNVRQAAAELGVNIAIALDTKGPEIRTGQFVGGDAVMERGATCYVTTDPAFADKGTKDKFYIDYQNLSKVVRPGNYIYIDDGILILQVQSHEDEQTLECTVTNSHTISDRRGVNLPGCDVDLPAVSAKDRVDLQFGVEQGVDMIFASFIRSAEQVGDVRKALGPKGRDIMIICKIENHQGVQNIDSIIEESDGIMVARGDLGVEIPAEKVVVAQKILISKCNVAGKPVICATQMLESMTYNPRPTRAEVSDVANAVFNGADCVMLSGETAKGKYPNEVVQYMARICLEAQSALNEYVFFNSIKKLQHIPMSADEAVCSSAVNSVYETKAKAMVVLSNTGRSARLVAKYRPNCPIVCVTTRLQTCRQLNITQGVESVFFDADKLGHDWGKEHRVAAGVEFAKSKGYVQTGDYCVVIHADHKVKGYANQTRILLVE
Chain of 3',5'-cyclic-AMP phosphodiesterase 4B (Homo sapiens) (Q07343 whole entry, looked up): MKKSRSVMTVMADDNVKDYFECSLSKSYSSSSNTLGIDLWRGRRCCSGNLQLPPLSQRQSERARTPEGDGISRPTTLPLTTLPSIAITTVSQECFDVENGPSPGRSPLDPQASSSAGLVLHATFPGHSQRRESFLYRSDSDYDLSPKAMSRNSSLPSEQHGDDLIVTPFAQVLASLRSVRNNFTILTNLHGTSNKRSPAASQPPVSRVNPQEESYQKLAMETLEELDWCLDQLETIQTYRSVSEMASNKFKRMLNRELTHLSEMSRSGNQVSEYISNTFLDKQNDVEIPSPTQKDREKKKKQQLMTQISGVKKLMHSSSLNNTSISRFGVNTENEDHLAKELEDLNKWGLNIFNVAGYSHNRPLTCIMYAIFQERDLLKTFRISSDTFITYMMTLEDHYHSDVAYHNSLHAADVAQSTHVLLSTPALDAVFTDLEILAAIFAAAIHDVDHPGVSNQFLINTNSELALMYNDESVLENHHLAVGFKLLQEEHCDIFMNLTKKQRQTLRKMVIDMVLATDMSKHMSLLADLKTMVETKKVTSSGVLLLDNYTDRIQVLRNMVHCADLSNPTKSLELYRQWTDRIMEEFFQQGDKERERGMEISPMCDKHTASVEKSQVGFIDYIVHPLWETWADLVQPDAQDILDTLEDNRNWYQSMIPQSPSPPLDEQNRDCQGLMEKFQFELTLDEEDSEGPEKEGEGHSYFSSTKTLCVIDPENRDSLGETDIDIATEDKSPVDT
Chain of Guanine nucleotide-binding protein G(i) subunit alpha-1 (Homo sapiens) (P63096 whole entry, looked up): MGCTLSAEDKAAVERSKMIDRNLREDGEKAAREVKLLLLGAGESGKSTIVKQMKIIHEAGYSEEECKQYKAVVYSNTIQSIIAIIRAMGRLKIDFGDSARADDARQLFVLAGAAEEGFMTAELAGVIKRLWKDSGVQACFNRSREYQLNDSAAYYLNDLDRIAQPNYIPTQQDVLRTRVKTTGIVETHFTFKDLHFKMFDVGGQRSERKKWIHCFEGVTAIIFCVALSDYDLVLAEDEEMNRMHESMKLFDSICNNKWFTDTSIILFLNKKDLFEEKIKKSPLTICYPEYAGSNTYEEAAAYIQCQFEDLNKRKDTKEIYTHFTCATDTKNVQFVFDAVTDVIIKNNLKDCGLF
Chain of Pyruvate kinase PKM (Homo sapiens) (P14618 whole entry, looked up): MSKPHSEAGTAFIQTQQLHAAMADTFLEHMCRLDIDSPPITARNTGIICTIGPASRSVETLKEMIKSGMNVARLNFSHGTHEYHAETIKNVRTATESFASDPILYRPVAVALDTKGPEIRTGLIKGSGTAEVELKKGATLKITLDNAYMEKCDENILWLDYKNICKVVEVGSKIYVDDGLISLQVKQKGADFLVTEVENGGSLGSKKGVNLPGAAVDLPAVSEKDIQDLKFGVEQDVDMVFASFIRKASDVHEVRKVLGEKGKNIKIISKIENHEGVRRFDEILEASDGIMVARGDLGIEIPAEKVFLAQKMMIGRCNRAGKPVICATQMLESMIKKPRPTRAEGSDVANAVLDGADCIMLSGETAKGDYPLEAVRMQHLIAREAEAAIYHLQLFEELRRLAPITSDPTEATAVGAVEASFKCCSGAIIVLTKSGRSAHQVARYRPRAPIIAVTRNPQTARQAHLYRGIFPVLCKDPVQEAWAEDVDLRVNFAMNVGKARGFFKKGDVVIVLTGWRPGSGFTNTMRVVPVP

CP(=O)(O)CCCN
inactive: Potency [1] | activity change, negative = inhibition [2] 0.206% | outcome [3] | Potency [4] > 46 µM | Potency [5] > 46 µM | outcome [6] | Potency [7] | outcome [8] | Potency [9] | activation [10] 7.54% | Potency [11] | outcome [12] | outcome [13] | outcome [14] | outcome [15] | outcome [16] | outcome [17] | outcome [18] | activity change, negative = inhibition [19] -0.195%
